Tested on: SARS-CoV-2 low-rank motif (SARS-low)
Assay: normalised indicator fluorescence (fraction of RNA + indicator signal without compound); higher = less displacement of indicator (weaker competition)
Settings: compound concentration: 5 uM, 30 min
How it was run: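 For the displacement screen, RNA and a TO-PRO-1 or TO-PRO-3 indicator were held in 20 mM phosphate pH 7.0 with 20 mM NaCl and 80 mM KCl in 96-well plates. After adding 0.25 μL of each 1 mM DMSO stock (about 5 uM final) and waiting 30 min, fluorescence was measured on an Infinite 200 PRO with excitation at 485 or 620 nm. Each value is the mean of two independent experiments, expressed as blank-subtracted indicator fluorescence relative to the no-compound RNA-plus-indicator signal.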

[1] = indicator: TO-PRO-1 0.1 uM, RNA concentration: 0.1 uM
[2] = indicator: TO-PRO-3 0.5 uM, RNA concentration: 0.5 uM

SMILES | normalised indicator fluorescence [1] | normalised indicator fluorescence [2]
O=C(O)/C=C/c1ccc(Cn2ccnc2)cc1 [Ozagrel] | 1.09 | 1.21
O=c1cc(-c2ccc(O)c(-c3c(O)cc(O)c4c(=O)cc(-c5ccc(O)cc5)oc34)c2)oc2cc(O)cc(O)c12 [Amentoflavone] | 1.31 | 
CC(C)=CCC[C@](C)(O[C@@H]1O[C@H](CO)[C@@H](O)[C@H](O)[C@H]1O)[C@H]1CC[C@]2(C)[C@@H]1[C@H](O)C[C@@H]1[C@@]3(C)CC[C@H](O)C(C)(C)[C@@H]3[C@@H](O[C@@H]3O[C@H](CO)[C@@H](O)[C@H](O)[C@H]3O[C@@H]3OC[C@@H](O)[C@H](O)[C@H]3O)C[C@]12C [Notoginsenoside R1] | 1.23 | 1.26
C[C@H]1[C@H](C)CC[C@]2(C(=O)O)CC[C@]3(C)C(=CC[C@@H]4[C@@]5(C)C[C@@H](O)[C@H](O)[C@@](C)(CO)[C@@H]5CC[C@]43C)[C@H]12 [Asiatic acid] | 1.08 | 0.985
COc1ccc(-c2nc(-c3cc(C(F)(F)F)cc(C(F)(F)F)c3)n(Cc3ccc(C(N)=O)cc3)c2-c2ccc(OC)cc2)cc1 [Apoptozole] | 1.12 | 1.14
NNC(=O)c1ccncc1 [Isoniazid] | 1.12 | 1.13
Nc1c(Br)cc(Br)cc1CN[C@H]1CC[C@H](O)CC1 [Ambroxol] | 0.985 | 0.984
Cc1c(C)c2c(c(C)c1O)CCC(C)(C(=O)O)O2 (centres undefined) [Trolox] | 1.24 | 1.07
Oc1ccc(OCc2ccccc2)cc1 [Monobenzone] | 1.17 | 1.21
O=C(NC(Cc1cc(=O)[nH]c2ccccc12)C(=O)O)c1ccc(Cl)cc1 (centres undefined) [Rebamipide] | 1.3 | 1.07

Source: the supplement of paper PMC11865577
